Measured values reported in PubChem BioAssay AID720597 (Broad Institute, 2013).
Potency and affinity values are given separately.

Target: NAD-dependent protein deacylase sirtuin-5, mitochondrial (Homo sapiens) (UniProt Q9NXA8)
Assay: blockers of sirtuin-5 peptide desuccinylation – biochemical, fluorescence imaging, cherry-pick, set 6, dose response (AID 720597);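 also: lower AMC signal can also come from blocking the trypsin step; 0% = median of neutral control wells and -100% = median of positive control wells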
Conditions: Purified SirT5, succinyl-peptide-AMC/trypsin fluorescence; series mostly up to 15 µM; activity change, negative = inhibition: at the top concentration;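 active = fitted half-maximal dose no more than twice the top valid tested dose, for compounds that lower signal; inconclusive = fit invalid, or curve flat with activity between -70 and -30; inactive = potency past limit, curve flat within ±30, or signal increasing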

Chain of NAD-dependent protein deacylase sirtuin-5, mitochondrial (Homo sapiens) (Q9NXA8 whole entry, looked up): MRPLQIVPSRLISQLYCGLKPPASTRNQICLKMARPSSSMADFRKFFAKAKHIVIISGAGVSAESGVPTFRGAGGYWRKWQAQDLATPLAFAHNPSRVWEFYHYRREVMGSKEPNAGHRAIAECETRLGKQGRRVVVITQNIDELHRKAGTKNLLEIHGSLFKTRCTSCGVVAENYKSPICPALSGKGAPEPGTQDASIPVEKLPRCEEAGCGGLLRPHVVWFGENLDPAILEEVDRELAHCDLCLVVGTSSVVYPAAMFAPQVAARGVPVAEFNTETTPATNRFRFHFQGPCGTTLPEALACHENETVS

Activity change, negative = inhibition, inactive:
CCCC(=O)Nc1ccc2c(c1)OC[C@@H](C)N(Cc1ccccc1)C[C@H](C)[C@@H](OC)CN(C)C2=O -11.1%
COc1cccc(S(=O)(=O)N(C)C[C@H]2Oc3cc(C4=CCCCC4)ccc3S(=O)(=O)N([C@H](C)CO)C[C@@H]2C)c1 -20.5%
CCCC#Cc1ccc([C@H]2[C@H]3CN(C(=O)Cc4cccnc4)CC(=O)N3[C@H]2CO)cc1 -23.8%
Cc1ccc(S(=O)(=O)N(C)C[C@@H]2OCCCC[C@@H](C)Oc3ccc(NS(=O)(=O)c4ccc(F)cc4)cc3C(=O)N([C@H](C)CO)C[C@H]2C)cc1 10.9%
CC(C)CC#Cc1ccc2c(c1)O[C@H](CN(C)S(=O)(=O)c1cccc(F)c1)[C@H](C)CN([C@H](C)CO)S2(=O)=O -21.9%
O=C(CSc1nnc(-c2ccco2)n1-c1ccccc1)Nc1ccc(F)cc1 2.96%
COc1ccc(NC(=O)Nc2ccc3c(c2)C(=O)N([C@@H](C)CO)C[C@@H](C)[C@@H](CN(C)Cc2ccc(C(F)(F)F)cc2)O3)cc1 -1.17% [at 3.8 µM]
C[C@@H]1CN([C@H](C)CO)S(=O)(=O)c2ccc(/C=C/c3ccccc3)cc2O[C@@H]1CN(C)C(=O)NC1CCCC1 16%
COc1cccc(CN2[C@@H](CO)[C@H](c3ccccc3)C23CN(C(=O)C2CCCC2)C3)c1 -11.3%
COCC(=O)N1[C@H](CO)[C@@H](c2ccccc2)C12CN(Cc1cc(F)ccc1F)C2 -1.31%
C[C@@H]1CCCCO[C@@H](CN(C)C(=O)Cc2ccccc2)[C@@H](C)CN([C@@H](C)CO)C(=O)c2cc(NC(=O)Nc3ccc(F)cc3)ccc2O1 -29.6%
